# Shown are actives, neighbours in structure and some others; about 22% of the full set was active somewhere.
# Cycloheximide cs – counter-screen for Shiga toxin inhibitors: cycloheximide protein synthesis inhibition; cell reporter, cycloheximide protein synthesis inhibition counterscreen; max response, %; hit rate 12% among 300,000; AID 2314; in the data active = max response mostly above about 13%, no sharp cut-off; inactive = mostly below about 14%; also: read at 38.3 µM for the half of the compounds with a filed dose; 0% is about no effect
# Shiga inhibitor – Shiga toxin inhibition | hit rate 9.2% among 290,000 | Vero cells, Shiga toxin protein synthesis inhibition reporter | inhibition, % at 38.7 µM; in the data active = inhibition mostly above about 28%, no sharp cut-off; inactive = mostly below about 43%; also: 0% is about no effect
# LmPK inh – inhibitors of Leishmania mexicana pyruvate kinase; Q27686; purified LmPK, Kinase-Glo ATP luminescence, 1 h; Potency, µM (top dose mostly 57.5 µM), inactives show at the highest dose activity change, negative = inhibition, actives largely listed as inhibitors; hit rate 0.37% among 290,000; AID 1721; also: potency is read from the fitted curve at half-maximal effect; % is scaled to controls: 0 for no effect and ±100 for the full control effect
# Target sequence (Q27686 whole entry, looked up): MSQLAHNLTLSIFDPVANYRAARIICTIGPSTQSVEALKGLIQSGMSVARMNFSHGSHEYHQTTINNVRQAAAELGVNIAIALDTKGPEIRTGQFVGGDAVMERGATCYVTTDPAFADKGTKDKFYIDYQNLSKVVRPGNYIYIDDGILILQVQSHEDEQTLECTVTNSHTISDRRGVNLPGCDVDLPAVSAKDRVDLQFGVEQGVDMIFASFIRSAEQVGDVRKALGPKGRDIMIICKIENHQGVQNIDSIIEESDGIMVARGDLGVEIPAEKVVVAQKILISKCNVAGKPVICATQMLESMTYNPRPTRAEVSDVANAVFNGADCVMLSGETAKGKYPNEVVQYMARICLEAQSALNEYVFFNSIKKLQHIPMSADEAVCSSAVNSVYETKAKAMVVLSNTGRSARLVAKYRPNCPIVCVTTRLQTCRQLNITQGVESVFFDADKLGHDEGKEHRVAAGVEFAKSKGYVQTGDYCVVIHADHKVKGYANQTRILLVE
#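 In 50 mM imidazole pH 7.2 with 7 mM MgCl2, LmPK (0.1 nM) turned over PEP (0.5 mM) and ADP (0.1 mM) for 1 h at room temperature. Luciferase read-out of ATP.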
# Pf growth 48h – P. falciparum growth inhibition at 48 hours (one generation). P. falciparum luciferase growth in erythrocytes, 48 h. Potency, µM (top dose mostly 28.7 µM), for the others: top-dose activity change, negative = inhibition, most hits filed as inhibitors. hit rate 5.9% among 310,000; also: potency is read from the fitted curve at half-maximal effect; % is scaled to controls: 0 for no effect and ±100 for the full control effect
#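 Compounds are pin-transferred into medium, infected erythrocytes (2% hematocrit, 0.1% parasitemia final) are added, and plates sit one parasite generation at 37 C in 5% CO2. Detection reagent is then added and luminescence measured.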
# Pf growth 96h – P. falciparum growth inhibition at 96 hour, primary screen for plastid delayed-death inhibitors. P. falciparum luciferase reporter growth, 96 h. Potency, µM (titrated, usually from 28.7 µM), for the others: top-dose activity change, negative = inhibition, hits mostly inhibitors. hit rate 6.9% among 320,000; also: potency is read from the fitted curve at half-maximal effect; % is scaled to controls: 0 for no effect and ±100 for the full control effect
#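 96 h incubation, 37 C, 5% CO2, of luciferase-reporter P. falciparum-infected RBCs (2% hematocrit, 0.05% parasitemia final) with test compounds; endpoint luminescence.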
# * = called active by the depositor; i = inactive; u = inconclusive; x = no result shown; [ ] = another dose, or the depositor's remark. Unless noted, calls follow the shape of the dose curve; as a rule, active = well fitted inhibition curve with a large enough effect; inconclusive = small, poorly fitted or top-dose-only effect, or another doubt; inactive = no such curve, though single readings can be large or run the other way.
SMILES,Cycloheximide cs,Shiga inhibitor,LmPK inh,Pf growth 48h,Pf growth 96h
CCNS(=O)(=O)c1ccc(CCC(=O)Nc2cc(Cl)ccc2Oc2ccccc2)cc1,-1.0,-15.4,2.5%,u,8.28µM*
CCN(CC)Cc1c(C(=O)N/N=C/c2ccccn2)nnn1-c1nonc1N,-2.3,-9.5,-1.0%,-3.5%,24.0%
COc1ccc(C2/C=C\CN(C(=O)c3ccc(C)cc3)C(C)C(=O)N2Cc2ccc(F)cc2)cc1 (stereo not given),83.5*,144.3*,x,x,x
O=S(=O)(c1ccc(F)c(F)c1)N1CCN(CCc2ccccc2)CC1,-1.1,-5.9,0.2%,-9.9%,20.9%
COc1ccc2sc(N(CCN(C)C)C(=O)c3cc(Cl)sc3Cl)nc2c1,18.3,36.9,0.0%[11.5 µM],56.3%,72.0%
CCOc1ccc(N(CC(=O)NCc2ccccc2)C(=O)Cn2nnc(-c3ccc(C)o3)n2)cc1,-6.2,-1.8,1.5%,u,-10.5%
COc1ccc(NC(=O)c2cccnc2)c(OC)c1,4.1,-9.2,8.6%,x,14.7µM*
CCCCN(C(=O)CSCc1ccc(C)cc1)c1c(N)n(CCC)c(=O)[nH]c1=O,1.4,-4.5,-1.1%,-1.7%,40.7%
Cc1cc(N2CCC(C(=O)N3CCN(c4cccc(C)c4C)CC3)CC2)n2ncnc2n1,-1.8,-21.9,-1.2%,2.33µM*,x
COc1cc(-c2nc(-c3ccc(Br)o3)no2)cc(OC)c1OC,1.8,-1.3,8.4%,x,2.8%
Cc1ccc(CCNC(=O)C2CCC(=O)N(Cc3ccccc3F)C2)o1 (stereo not given),40.2*,102.0*,4.4%,u,7.5%
CC1CCCCN1CC(O)COCCC12CC3CC(CC(C3)C1)C2 (stereo not given),-4.8,2.6,0.1%,u,8.28µM*
CC(C)C(=O)Nc1nnc(CSCc2ccccc2F)s1,12.9,36.7,1.1%,x,-3.1%
Cc1ccc(CNC(=O)C2CCC(=O)N(C3CC3)C2)cc1 (stereo not given),10.9,20.1,-2.1%,15.0%,5.8%
CCOc1ccc(C(=O)NC(C)C2COc3ccccc3O2)cc1 (stereo not given),10.5*,33.7,8.7%,33.3%,1.1%
CCOC(=O)c1cnn(-c2nc(SC)nc3sc4c(c23)CCCC4)c1N,-0.8,-15.6,3.3%,u,x
CCOC(=O)N1CCN(C(=O)/C=C/c2ccc(OC)c(OC)c2)CC1,1.0,-9.9,-1.1%,-8.3%,u
O=C(NCCSCc1ccco1)Nc1ccccc1,48.4*,56.7,2.7%,27.6%,8.7%
CC(C)Oc1cccc(-c2cc(C(=O)NC(=S)N(C)c3ccccc3C(=O)O)c3ccccc3n2)c1,15.6,30.4,4.2%,3.6%,-3.1%
O=C(CN1CCCCC1)NNC(=O)c1cccc(Br)c1,-5.6,-18.8,5.4%,27.9%,9.7%
CC(=O)c1csc(COc2ccc(Cl)cc2)n1,44.2*,38.5*,-7.1%,88.5%,131.8%
O=C(/C=C/c1ccc2c(c1)OCO2)N1CCCCC1,39.1*,45.2*,-0.4%,154.8%,u
COc1cc(/C=C/C(=O)NC(C)CCc2ccccc2)cc(OC)c1OC (stereo not given),4.1,-3.8,3.0%,-29.0%,19.4%
CC(=O)Nc1ccc(C(=O)N/C(=C\c2ccccc2)C(=O)Nc2cccc(C(=O)O)c2)cc1,-2.2,-8.7,-3.9%,u,-5.6%
CN1c2ccccc2-c2nc3ccccc3n2C1c1ccncc1 (stereo not given),7.2,-16.0,7.1%,u,u
SMILES,Cycloheximide cs,Shiga inhibitor,LmPK inh,Pf growth 48h,Pf growth 96h
CCN(CC(=O)Nc1ccc(OC)cc1)C(=O)CN1C(=O)NC(C)(c2ccc3ccccc3c2)C1=O (stereo not given),-2.2,-6.8,0.7%,74.5%,-7.9%
CCCCCOc1ccc(Br)cc1CSC(=N)N,-7.2,-19.0,2.6%,10.4µM*,u
Cc1ccc(NC(=O)NC(=O)N(c2ccccc2)S(C)(=O)=O)cc1,26.8*,50.1*,-1.1%,11.4%,-20.4%
CC(C)c1ccc(CN(C)CC(O)c2ccccc2)cc1 (stereo not given),7.7,13.5,11.5%,2.62µM*,9.28µM*
COc1cccc(Nc2nnc(SCC3CCCCO3)s2)c1 (stereo not given),53.3*,53.0*,6.0%,7.4%,u
O=C(NC1CC1)C1=C[C@@H](c2c[nH]c3ccccc23)C[C@@H](OCCCCO)O1,-3.3,-1.4,5.8%,u,u
Cc1oc(/C=N/NC(=O)CN(c2ccccc2Br)S(C)(=O)=O)cc1Br,3.4,-3.3,5.4%,-4.6%,72.1%
CCCCC1=CC2=CC(=O)C(C)(OC(=O)CC)C(=O)C2=CN1c1ccncc1 (stereo not given),x,x,0.5%[11.5 µM],x,x

# Screening data from PubChem BioAssay.
